Data reported in PubChem BioAssay AID2761 (The Scripps Research Institute Molecular Screening Center, 2010).
This is one part of the list. Values without a mark were called inactive. The source made the active and inactive calls. Cut-off read from the data, not from the text of the source: active = inhibition above about 38%; inactive = the rest.

Molecular target: Serine protease Rv3671c (Mycobacterium tuberculosis (strain ATCC 25618 / H37Rv)) (UniProt P9WHR9)
Assay: M. tuberculosis Rv3671c protease inhibition confirmation – biochemical, fluorescence polarization, M. tuberculosis H37Rv (AID 2761)
Conditions: at 5.96 µM; active compounds read high

Sequence of Serine protease Rv3671c (Mycobacterium tuberculosis (strain ATCC 25618 / H37Rv)) (P9WHR9 whole entry, looked up): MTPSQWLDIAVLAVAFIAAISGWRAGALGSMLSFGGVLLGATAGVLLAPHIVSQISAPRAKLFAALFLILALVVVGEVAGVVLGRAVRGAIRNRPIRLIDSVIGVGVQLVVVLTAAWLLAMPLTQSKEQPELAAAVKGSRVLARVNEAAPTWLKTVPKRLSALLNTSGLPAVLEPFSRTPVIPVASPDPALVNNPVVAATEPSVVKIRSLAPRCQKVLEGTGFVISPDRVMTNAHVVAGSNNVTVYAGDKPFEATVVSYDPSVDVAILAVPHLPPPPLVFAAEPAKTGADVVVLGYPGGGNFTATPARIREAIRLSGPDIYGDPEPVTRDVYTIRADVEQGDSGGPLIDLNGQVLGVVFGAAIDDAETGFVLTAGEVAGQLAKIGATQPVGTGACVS

Row | SMILES | inhibition
1 | COCCOC(=O)c1sc(=S)n(CCOC)c1N | 28.9%
2 | c1ccc2[nH]c(-c3nc4ccccc4[nH]3)nc2c1 | 66.6% (active)
